Experimental data as given in PubChem BioAssay (NCATS).
Inconclusive results are not listed. Active and inactive are the calls of the source. Unless noted, the call rests on the fitted dose curve; in most records, active means well fitted curve in the direction sought with a large enough effect; inconclusive means small, poorly fitted or top-dose-only effect, or another doubt; inactive means no such curve, though single readings can be large; an effect the other way counts as inactive or inconclusive.

Experiments:
[1] = molecular target: Lysosomal acid glucosylceramidase (Homo sapiens) (UniProt P04062); experiment: Glucocerebrosidase-p2 (AID 348; in the data active means potency below about 10 µM; further: potency means the concentration at half of the fitted maximal effect); settings: purified GBA, blue fluorogenic substrate, 40 min
Lysosomal acid glucosylceramidase (Homo sapiens), sequence (P04062 whole entry, looked up): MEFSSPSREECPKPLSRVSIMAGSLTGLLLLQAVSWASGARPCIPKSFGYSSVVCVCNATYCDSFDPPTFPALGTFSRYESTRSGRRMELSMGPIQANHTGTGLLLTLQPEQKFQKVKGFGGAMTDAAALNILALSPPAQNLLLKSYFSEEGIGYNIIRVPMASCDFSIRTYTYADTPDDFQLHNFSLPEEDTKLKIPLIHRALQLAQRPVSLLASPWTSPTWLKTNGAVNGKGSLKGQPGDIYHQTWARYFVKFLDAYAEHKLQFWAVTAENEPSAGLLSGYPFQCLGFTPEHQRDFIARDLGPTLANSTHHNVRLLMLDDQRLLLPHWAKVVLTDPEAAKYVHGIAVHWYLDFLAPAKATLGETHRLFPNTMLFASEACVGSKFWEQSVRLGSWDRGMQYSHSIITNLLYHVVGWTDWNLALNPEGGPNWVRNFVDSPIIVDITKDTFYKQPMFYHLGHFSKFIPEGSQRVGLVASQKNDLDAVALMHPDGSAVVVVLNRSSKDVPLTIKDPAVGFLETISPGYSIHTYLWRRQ
Method in brief: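 Compounds titrated from 0.6 nM upwards against 0.2 nM enzyme in pH 5.9 citric acid/KH2PO4, taurocholate, tween-20; blue fluorogenic substrate 80 uM, 40 min room temperature, stopped and read Ex 365/Em 440 for AC50.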

[2] = AP1 Signaling Pathway (AID 357; active means well fitted curve in either direction with a large enough effect, not every such curve was filed as active;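 further: ME-180 reporter cells stimulated with EGF at its EC50 level; on the % scale 0 is the no-effect control and ±100 the full control effect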); settings: ME-180 AP-1-bla reporter, EGF-induced, beta-lactamase ratio, 5 h; at 7.69 µM (top of the series) unless noted
Method in brief: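 Read-out was the 460nm/530nm emission ratio (excitation 405nm) after CCF4 loading for 2.5 hours at room temperature. Cells carried an AP-1-driven beta-lactamase reporter, were stimulated with EC50 EGF plus compound for 5 hours, and AC50 values came from titrations.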

[3] = molecular target: Cytochrome P450 1A2 (Homo sapiens) (UniProt P05177); experiment: p450-cyp1a2 (AID 410; calls by dose curve; further: potency means the concentration at half of the fitted maximal effect); settings: recombinant CYP1A2, luciferin-ME demethylation, luminescence; series mostly up to 57 µM
Cytochrome P450 1A2 (Homo sapiens), sequence (P05177 whole entry, looked up): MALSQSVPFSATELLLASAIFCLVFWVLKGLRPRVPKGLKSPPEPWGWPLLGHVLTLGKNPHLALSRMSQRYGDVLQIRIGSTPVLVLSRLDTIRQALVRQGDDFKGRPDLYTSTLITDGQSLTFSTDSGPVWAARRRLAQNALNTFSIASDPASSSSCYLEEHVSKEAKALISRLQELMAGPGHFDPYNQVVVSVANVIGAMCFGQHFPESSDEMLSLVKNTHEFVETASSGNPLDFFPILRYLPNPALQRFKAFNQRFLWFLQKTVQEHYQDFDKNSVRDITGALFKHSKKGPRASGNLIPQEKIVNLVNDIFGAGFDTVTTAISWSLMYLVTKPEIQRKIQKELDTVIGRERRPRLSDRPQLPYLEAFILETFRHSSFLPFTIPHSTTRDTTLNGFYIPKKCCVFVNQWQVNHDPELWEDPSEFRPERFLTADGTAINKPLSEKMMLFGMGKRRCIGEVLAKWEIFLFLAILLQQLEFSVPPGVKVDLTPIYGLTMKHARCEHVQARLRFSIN
Method in brief: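 Inhibition was calculated relative to 57 uM furafylline (full inhibition). The reaction used human CYP1A2 at 20nM with Luciferin-ME at its Km, 100uM, driven by an NADPH-regenerating system for 60 min at room temperature.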

[4] = NFAT Signaling Pathway (AID 444; active means well fitted curve in either direction with a large enough effect, not every such curve was filed as active;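 further: carbachol stimulus at about its EC50 of 1 µM final; on the % scale 0 is the no-effect control and ±100 the full control effect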); settings: Jurkat NFAT-bla M1, carbachol, beta-lactamase ratio, 5 h; at 7.69 µM (top of the series) unless noted
Method in brief: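 Read-out: CCF4 FRET ratio (460 nm/530 nm) after 1 h RT dye loading, used for %activity and AC50 from titration series. Cells: Jurkat NFAT-β-lactamase/M1 line, treated with compound plus 1 uM carbachol for 5 h, 37 °C.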

[5] = Stat Signaling Pathway (AID 446; active means well fitted curve in either direction with a large enough effect, not every such curve was filed as active;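 further: ME-180 cervical cancer cells given 40 pM IL-6 alongside compound; SIE-controlled beta-lactamase reporter measured as 460/530 nm FRET emission ratio; on the % scale 0 is the no-effect control and ±100 the full control effect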); settings: ME-180 (cervical carcinoma) SIE beta-lactamase reporter, IL-6 stimulated, 5 h; at 7.69 µM (top of the series) unless noted
Method in brief: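 IL-6/STAT signaling read in ME-180 cells via an SIE beta-lactamase reporter. Stimulus was 40 pM IL-6 (its AC50) for 5 hrs, so both activation and inhibition register.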

[6] = molecular target: Glucocorticoid receptor (Homo sapiens) (UniProt P04150); experiment: GR-GFP Redistribution (AID 450;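 active means compounds whose dose series gives a full or clear partial fitted curve of increased nuclear translocation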; further: potency means the concentration at half of the fitted maximal effect); settings: U2OS GR-GFP nuclear translocation, laser cytometry, 2 h
Glucocorticoid receptor (Homo sapiens), sequence (P04150 whole entry, looked up, the tested form may be a part): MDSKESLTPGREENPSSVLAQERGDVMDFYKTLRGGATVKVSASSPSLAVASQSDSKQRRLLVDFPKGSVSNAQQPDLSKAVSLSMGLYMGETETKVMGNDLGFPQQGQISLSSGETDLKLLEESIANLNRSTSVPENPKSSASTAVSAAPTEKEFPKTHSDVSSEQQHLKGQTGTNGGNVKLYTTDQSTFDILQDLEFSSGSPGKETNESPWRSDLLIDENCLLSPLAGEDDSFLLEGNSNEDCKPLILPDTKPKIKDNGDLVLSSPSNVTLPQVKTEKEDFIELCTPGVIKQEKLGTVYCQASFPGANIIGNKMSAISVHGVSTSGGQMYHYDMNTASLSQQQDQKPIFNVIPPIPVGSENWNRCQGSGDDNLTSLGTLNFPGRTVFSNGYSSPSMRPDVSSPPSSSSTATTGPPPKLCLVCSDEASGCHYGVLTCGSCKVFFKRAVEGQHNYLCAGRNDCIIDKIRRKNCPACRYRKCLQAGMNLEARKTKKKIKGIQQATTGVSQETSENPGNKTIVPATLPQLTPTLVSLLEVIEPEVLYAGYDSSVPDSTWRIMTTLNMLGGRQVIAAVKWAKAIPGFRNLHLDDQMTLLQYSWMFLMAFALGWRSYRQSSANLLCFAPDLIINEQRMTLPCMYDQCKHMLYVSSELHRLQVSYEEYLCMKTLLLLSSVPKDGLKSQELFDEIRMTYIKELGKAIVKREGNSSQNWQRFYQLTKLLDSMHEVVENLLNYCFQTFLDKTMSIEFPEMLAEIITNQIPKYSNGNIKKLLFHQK

[7] = molecular target: Glucocorticoid receptor (Homo sapiens) (UniProt P04150); experiment: GR-EFC Redistribution (AID 451; calls by dose curve; further: potency means the concentration at half of the fitted maximal effect); settings: CHO-K1 GR-EFC translocation, beta-gal luminescence, 2 h
Method in brief: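 Translocation of GR-ED fusion to nuclear EA restores b-gal, read by luminescence after 1 h room-temperature detection. Engineered CHO-K1 biosensor cells, 1,000/well, exposed 2 h at 37 C to titrations up to 46 uM final.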

[8] = molecular target: Mitogen-activated protein kinase 10 (Mus musculus) (UniProt Q61831); experiment: JNK3 AlphaScreen Assay (AID 530; active means well fitted curve in either direction with a large enough effect, not every such curve was filed as active;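 further: kinase came from lysate of stimulated human HepG2 cells; signal reports phosphorylation of biotinylated GST-cJun 1-79 at Ser73 with 10 µM ATP; on the % scale 0 is the no-effect control and ±100 the full control effect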); settings: JNK3 lysate, c-Jun phosphorylation; series mostly up to 57.1 µM
Method in brief: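 Room-temperature AlphaScreen kinase assay; pre-activated HepG2 lysate as JNK3 source, biotin-GST-cJun(1-79) substrate, 10 uM ATP, compound 15 min preincubation.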

[9] = molecular target: 3',5'-cyclic-AMP phosphodiesterase 4B (Homo sapiens) (UniProt Q07343); experiment: qHTS Assay for Inhibitors of PDE-IV (AID 607; active means well fitted activation curve with a large enough effect in the main read-out, with a control signal flat, not every such curve was filed as active; further: % of control where 0% means no effect); settings: HEK293 ACTOne CNG channel cells, membrane potential fluorescence; series mostly up to 22.9 µM
3',5'-cyclic-AMP phosphodiesterase 4B (Homo sapiens), sequence (Q07343 whole entry, looked up): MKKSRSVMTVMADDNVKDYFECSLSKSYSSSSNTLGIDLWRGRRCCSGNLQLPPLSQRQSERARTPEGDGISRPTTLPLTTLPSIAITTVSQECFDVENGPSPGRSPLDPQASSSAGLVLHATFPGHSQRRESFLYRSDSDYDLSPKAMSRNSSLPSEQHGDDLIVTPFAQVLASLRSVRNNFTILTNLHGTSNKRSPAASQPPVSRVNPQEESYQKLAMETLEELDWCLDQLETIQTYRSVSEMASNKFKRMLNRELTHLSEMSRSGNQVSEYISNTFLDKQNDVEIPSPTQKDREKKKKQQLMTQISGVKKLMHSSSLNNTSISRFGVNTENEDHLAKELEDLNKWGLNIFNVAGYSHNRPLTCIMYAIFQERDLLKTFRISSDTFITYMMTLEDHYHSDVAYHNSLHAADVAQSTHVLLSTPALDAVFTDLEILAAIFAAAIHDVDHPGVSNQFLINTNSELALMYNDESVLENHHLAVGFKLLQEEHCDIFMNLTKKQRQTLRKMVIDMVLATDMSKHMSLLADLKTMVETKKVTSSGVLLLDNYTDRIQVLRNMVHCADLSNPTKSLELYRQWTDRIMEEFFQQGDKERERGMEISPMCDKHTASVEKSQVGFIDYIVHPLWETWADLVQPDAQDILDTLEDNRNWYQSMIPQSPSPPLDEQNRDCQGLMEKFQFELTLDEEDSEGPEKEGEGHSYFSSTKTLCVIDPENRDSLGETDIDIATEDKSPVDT
Method in brief: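 Live HEK293 cells with a modified cyclic nucleotide-gated (CNG) channel report intracellular cAMP via membrane-potential dye fluorescence (ex 535/em 590 nm). Endogenous PDE-IV was targeted. Compounds were tested at up to 22.9 uM final; RO 20-1724 100 uM served as control.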

[10] = qHTS Assay for Lipid Storage Modulators (AID 1519; calls by dose curve); settings: Drosophila S3 cells, BODIPY lipid droplet/cell ratio, laser cytometry, cells loaded with oleic acid; for activity change, negative = inhibition: at 57.5 µM (top of the series)
Method in brief: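 Cells seeded at 5,000 per well were treated with compounds over a concentration series and loaded with oleic acid (400 uM, as added). Lipid droplet fluorescence (488 nm excitation, 500-530 nm channel) was read by laser-scanning cytometry and normalized to 20 uM Triacsin C.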

[11] = molecular target: Dual specificity protein kinase CLK4 (Homo sapiens) (UniProt Q9HAZ1); experiment: qHTS Assay for Inhibitors of CDC-like Kinase 4 (Kinase-Glo Assay) (AID 1770); settings: recombinant Clk4, Kinase-Glo ATP depletion luminescence; series mostly up to 66.7 µM; further: nearly all actives have a fitted effect of over 65% in size; further: potency means the concentration at half of the fitted maximal effect
Dual specificity protein kinase CLK4 (Homo sapiens), sequence (Q9HAZ1 whole entry, looked up): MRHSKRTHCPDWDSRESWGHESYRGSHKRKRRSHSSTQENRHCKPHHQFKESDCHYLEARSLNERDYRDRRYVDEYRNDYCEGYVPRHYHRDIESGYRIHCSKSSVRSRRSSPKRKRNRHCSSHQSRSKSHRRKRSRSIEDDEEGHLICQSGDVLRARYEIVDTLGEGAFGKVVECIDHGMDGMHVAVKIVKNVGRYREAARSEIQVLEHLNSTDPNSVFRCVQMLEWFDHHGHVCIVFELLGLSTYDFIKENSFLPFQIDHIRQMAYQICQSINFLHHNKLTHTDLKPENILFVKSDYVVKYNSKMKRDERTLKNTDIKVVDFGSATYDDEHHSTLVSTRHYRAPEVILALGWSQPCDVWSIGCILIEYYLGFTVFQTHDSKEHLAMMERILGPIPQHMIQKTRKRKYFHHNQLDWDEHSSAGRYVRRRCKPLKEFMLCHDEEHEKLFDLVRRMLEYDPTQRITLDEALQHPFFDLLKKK
Method in brief: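 Luminescent ATP-depletion read-out (Kinase-Glo) after 4.5 h room-temperature reaction of Clk4 (25 nM final) with RS peptide (100 uM) and ATP (1 uM), pH 7.5 Tris buffer with MgCl2 and DTT.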

[12] = molecular target: Dual specificity protein kinase CLK4 (Homo sapiens) (UniProt Q9HAZ1); experiment: qHTS Assay for Inhibitors of CDC-like Kinase 4 (ADP-Glo Assay) (AID 1771); settings: recombinant CLK4, ADP-Glo luminescence; series mostly up to 80 µM; further: nearly all actives have a fitted effect of over 70% in size; further: potency means the concentration at half of the fitted maximal effect
Method in brief: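 Kinase reaction: Clk4 at 25 nM, RS repeat peptide substrate at 100 uM, ATP at 1 uM, 1 hr, room temperature. Product ADP detected as luciferase signal via ADP-Glo.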

[13] = molecular target: Dual specificity protein kinase CLK4 (Homo sapiens) (UniProt Q9HAZ1); experiment: qHTS Assay for Inhibitors of CDC-like Kinase 4 (ADP-FP Assay) (AID 1795); settings: Transcreener ADP fluorescence polarization; series mostly up to 50 µM; further: nearly all actives have a fitted effect of over 60% in size; further: potency means the concentration at half of the fitted maximal effect
Method in brief: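 Kinase activity was measured as ADP production using Transcreener orange tracer (4 nM) and ADP antibody (1 ug/mL) fluorescence polarization, with ADP calculated from a calibration curve. The 1 h reaction contained 6.25 nM Clk4, 1 uM ATP and 100 uM RS peptide at pH 7.5 with Mg2+.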

[14] = molecular target: Ubiquitin carboxyl-terminal hydrolase 1 (Homo sapiens) (UniProt O94782); experiment: Inhibitors of USP1/UAF1: Pilot qHTS (AID 504865); settings: purified USP1/UAF1, Ub-rhodamine cleavage fluorescence; series mostly up to 54.9 µM; further: nearly all actives have a fitted effect of over 35% in size; further: potency means the concentration at half of the fitted maximal effect
Ubiquitin carboxyl-terminal hydrolase 1 (Homo sapiens), sequence (O94782 whole entry, looked up): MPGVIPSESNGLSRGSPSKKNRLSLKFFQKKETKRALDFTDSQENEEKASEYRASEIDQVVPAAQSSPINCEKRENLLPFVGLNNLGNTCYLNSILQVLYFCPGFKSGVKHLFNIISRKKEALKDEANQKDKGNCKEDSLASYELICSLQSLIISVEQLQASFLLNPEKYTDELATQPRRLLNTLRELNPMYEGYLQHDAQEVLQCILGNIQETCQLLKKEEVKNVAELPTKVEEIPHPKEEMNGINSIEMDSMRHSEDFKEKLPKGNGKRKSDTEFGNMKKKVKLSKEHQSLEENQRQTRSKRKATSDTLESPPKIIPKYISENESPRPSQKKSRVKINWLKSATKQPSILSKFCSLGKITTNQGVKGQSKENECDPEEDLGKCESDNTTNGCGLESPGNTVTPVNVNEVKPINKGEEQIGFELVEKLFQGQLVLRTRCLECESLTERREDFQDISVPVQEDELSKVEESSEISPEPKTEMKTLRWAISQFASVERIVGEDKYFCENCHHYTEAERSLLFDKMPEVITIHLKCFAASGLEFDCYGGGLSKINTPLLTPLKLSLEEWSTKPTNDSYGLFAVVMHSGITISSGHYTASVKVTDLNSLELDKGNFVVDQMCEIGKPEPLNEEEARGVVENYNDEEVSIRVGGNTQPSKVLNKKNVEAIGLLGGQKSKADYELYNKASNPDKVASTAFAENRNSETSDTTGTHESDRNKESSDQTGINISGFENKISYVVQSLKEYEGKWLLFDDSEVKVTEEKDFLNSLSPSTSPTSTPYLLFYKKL
Method in brief: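 Deubiquitinase activity followed as kinetic rhodamine fluorescence release from 150 nM Ub-Rho. 1 nM USP1/UAF1 with compound, after 15 min room-temperature preincubation, in HEPES pH 7.8 buffer containing TCEP, EDTA, BSA and Tween-20.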

[15] = Primary qHTS for small molecule stabilizers of the endoplasmic reticulum resident proteome: Secreted ER Calcium Modulated Protein (SERCaMP) assay (AID 1508630); settings: SH-SY5Y GLuc-SERCaMP (Gaussia luciferase released on ER calcium loss) secretion, thapsigargin, luminescence; series mostly up to 38.4 µM; further: on the % scale 0 is the no-effect control and ±100 the full control effect
Method in brief: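 GLuc-SERCaMP-expressing SH-SY5Y cells, pretreated 16 h with compound, are challenged with thapsigargin to empty ER calcium stores; after 4 h, coelenterazine is added directly to the medium and luminescence is imaged.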

[16] = molecular target: Cytochrome P450 3A4 (Homo sapiens) (UniProt P08684); experiment: qHTS Assay for Activators of Cytochrome P450 3A4 (AID 885); settings: recombinant CYP3A4, Luciferin-PPXE luminescence, 60 min; series mostly up to 57.1 µM; further: nearly all actives have a fitted effect of over 65% in size
Cytochrome P450 3A4 (Homo sapiens), sequence (P08684 whole entry, looked up): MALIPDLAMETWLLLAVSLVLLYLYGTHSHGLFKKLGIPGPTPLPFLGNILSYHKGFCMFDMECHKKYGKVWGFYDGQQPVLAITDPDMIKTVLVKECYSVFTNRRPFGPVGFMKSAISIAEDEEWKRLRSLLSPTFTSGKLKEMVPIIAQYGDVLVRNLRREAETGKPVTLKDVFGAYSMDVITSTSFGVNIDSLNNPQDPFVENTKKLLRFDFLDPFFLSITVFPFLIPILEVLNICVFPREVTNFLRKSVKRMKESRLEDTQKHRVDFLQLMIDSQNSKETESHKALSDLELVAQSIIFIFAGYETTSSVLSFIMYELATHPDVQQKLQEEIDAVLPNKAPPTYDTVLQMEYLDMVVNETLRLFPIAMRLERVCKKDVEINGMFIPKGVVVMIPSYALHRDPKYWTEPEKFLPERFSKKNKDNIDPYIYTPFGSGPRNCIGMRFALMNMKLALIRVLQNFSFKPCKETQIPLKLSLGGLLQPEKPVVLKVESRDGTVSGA
Method in brief: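 Quantitative HTS format: compounds preincubated with 20nM human CYP3A4 and Luciferin-PPXE substrate at KM, reaction started by NADPH regeneration, stopped after 60 min, luciferase luminescence read 20 min later.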

[17] = molecular target: Rap guanine nucleotide exchange factor 4 (Homo sapiens) (UniProt Q8WZA2); experiment: Confirmatory qHTS for antagonist of cAMP-regulated guanine nucleotide exchange factor 4 (EPAC2) (AID 1645885); settings: EPAC2 Rap1B-BODIPY-GDP exchange fluorescence, biochemical; series mostly up to 114 µM; further: on the % scale 0 is the no-effect control and ±100 the full control effect; nearly all actives have a fitted effect of over 25% in size
[18] = molecular target: Rap guanine nucleotide exchange factor 3 (Homo sapiens) (UniProt O95398); experiment: Confirmatory qHTS for agonist of cAMP-regulated guanine nucleotide exchange factor 3 (EPAC1) (AID 1645881); settings: EPAC1 Rap1B BODIPY-GDP exchange fluorescence, 100% = cAMP control response; series mostly up to 154 µM;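 further: EPAC1 catalysed release of BODIPY-GDP from Rap1B seen as fluorescence loss; nearly all actives have a fitted effect of over 75% in size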
[19] = molecular target: Rap guanine nucleotide exchange factor 4 (Homo sapiens) (UniProt Q8WZA2); experiment: Confirmatory qHTS for agonist of cAMP-regulated guanine nucleotide exchange factor 4 (EPAC2) (AID 1645884); settings: EPAC2 GEF activity, Rap1B-BODIPY-GDP fluorescence, percent relative to cAMP agonist control; series mostly up to 154 µM;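 further: nucleotide exchange releases bodipy-GDP from Rap1 and this lowers its fluorescence; on the % scale 0 is the no-effect control and ±100 the full control effect; nearly all actives have a fitted effect of over 65% in size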
[20] = measured here: cell count channel max response
[21] = measured here: lipid channel max response

N#Cc1cccc(-c2nc3cnc(N4CCOCC4)nc3n(C[C@H]3CCCO3)c2=O)c1
inactive: Potency [1] > 11.4 µM | activity change, negative = inhibition [2] -1.16% | activity change, negative = inhibition [4] 1.23% | activity, negative = inhibition [5] 6.63% | Potency [6] > 9.22 µM | Potency [7] > 46 µM | outcome [8] | Potency [9] | activity change, negative = inhibition [10] 4.04% | Potency [11] | Potency [12] | Potency [13] | Potency [14] | Potency [15]
11.4%: max response [10, 21]
10%: max response [10, 20]
active: Potency [3] 0.794 µM

CN(C)c1ncc2nc(-c3cccs3)c(=O)n(C[C@H]3CCCO3)c2n1
17.7%: max response [10, 21]
14.9%: max response [10, 20]
active: Potency [3] 1.58 µM
inactive: Potency [1] > 11.4 µM | activity change, negative = inhibition [2] -15.4% | activity change, negative = inhibition [4] 12.3% | activity, negative = inhibition [5] 1.25% | Potency [6] > 9.22 µM | Potency [7] > 46 µM | Potency [16] | activity change, negative = inhibition [10] 4.26% | Potency [11] | Potency [12] | Potency [13] | Potency [14] | Potency [15] | Potency [17]

FC(F)(F)c1ccccc1-c1nc(N2CCOCC2)c2ccccc2n1
28.1%: max response [10, 21]
22.9%: max response [10, 20]
active: Potency [11] 25.1 µM | Potency [12] 14.1 µM | Potency [14] 31.6 µM
inactive: Potency [1] > 11.4 µM | activity change, negative = inhibition [4] -3.63% | activity, negative = inhibition [5] 2.43% | Potency [6] > 46 µM | Potency [7] > 46 µM | outcome [8] | Potency [16] | activity change, negative = inhibition [10] 6.74% | Potency [15] | outcome [18] | outcome [19]

COc1cccc(Nc2ncc3nc(-c4ccc(F)cc4)c(=O)n(C)c3n2)c1
active: Potency [3] 3.16 µM
inactive: Potency [1] > 11.4 µM | activity change, negative = inhibition [2] -6.29% | activity change, negative = inhibition [4] -16.4% | activity, negative = inhibition [5] -6.63% | Potency [6] > 9.22 µM | Potency [7] > 46 µM | outcome [8] | Potency [9] | activity change, negative = inhibition [10] 5.16% | Potency [11] | Potency [12] | Potency [13] | Potency [14] | Potency [15]
19%: max response [10, 20]
25.1%: max response [10, 21]

COCCNc1ncnc2ccc(-c3ccoc3)cc12
inactive: Potency [1] > 11.4 µM | activity change, negative = inhibition [2] -23.8% | activity change, negative = inhibition [4] 11.2% | activity, negative = inhibition [5] -12.8% | Potency [6] > 46 µM | Potency [7] > 46 µM | outcome [8] | Potency [9] | activity change, negative = inhibition [10] 0.0459% | Potency [14] | Potency [15]
3.39%: max response [10, 21]
active: Potency [3] 15.8 µM | Potency [11] 0.891 µM | Potency [12] 1 µM | Potency [13] 0.224 µM
6.14%: max response [10, 20]
